# Rab9 promoter act = qHTS Assay for Rab9 Promoter Activators | Huh7 Rab9 promoter-luciferase reporter, luminescence, 24 h | Potency, µM (titrated, usually from 9.22 µM), for inactives: at the highest dose activation, negative = inhibition, hits mostly activators | 320,000 compounds, 2.8% hits | AID 485297, 2010; note: % of control where 0% means no effect; nearly all actives have a fitted effect of over 60% in size
#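 Using Huh7 cells stably transfected with Rab9 promoter–luciferase, compounds were incubated 24 h at 37 °C, 5% CO2; luciferase luminescence was read 10 min after reagent addition.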
# SMN2 splice up = qHTS Assay for Enhancers of SMN2 Splice Variant Expression | HEK293 SMN2-luciferase splicing reporter, luminescence, 30-36 h | Potency, µM (top dose mostly 46.1 µM), for inactives: at the highest dose activity change, positive = activation, usual class: activators | 210,000 compounds, 2.8% hits | AID 1458, 2008; note: % of control where 0% means no effect; nearly all actives have a fitted effect of over 55% in size
#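 qHTS luciferase splicing reporter: luminescence rises when SMN2 exon 7 is included in transfected HEK293 cells. Compound exposure lasted 30-36 h at 37C, with 4.5 mM final sodium butyrate as control, followed by a ONE-Glo read.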
# Luc counter = Counterscreen for Luciferase (Kinase-Glo TM) Inhibition | Luciferin 4-monooxygenase (Photuris pensylvanica), Q27757 | Kinase-Glo luciferase, ATP luminescence, 8 min | Potency, µM (top dose mostly 38.3 µM), for the others: top-dose activity change, negative = inhibition, most hits filed as inhibitors | 200,000 compounds, 0.28% hits | AID 1379, 2008; note: % is set by controls: 0 for no effect and ±100 for the full control effect; nearly all actives have a fitted effect of over 60% in size
#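 Light output from Kinase-Glo luciferase with luciferin and 10 uM ATP in 50 mM imidazole pH 7.2, KCl, MgCl2, Tween 20, BSA; compound pin-delivered, 8-min ambient incubation, then luminescence read.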
# FLuc counter = qHTS profiling assay for firefly luciferase inhibitor/activator using purifed enzyme and Km concentrations of substrates (counterscreen for miR-21 project) | purified FLuc, Km substrates, luminescence inhibition | Potency, µM (highest dose often 57.5 µM), without a hit: top-dose activity change, negative = inhibition, most hits filed as inhibitors | AID 588342, 2011 | 360,000 compounds, 6.9% hits;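 note: plate controls were vehicle for no effect and reference inhibitor for full effect; nearly all actives have a fitted effect of over 55% in size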
# Target sequence (P08659 whole entry, looked up): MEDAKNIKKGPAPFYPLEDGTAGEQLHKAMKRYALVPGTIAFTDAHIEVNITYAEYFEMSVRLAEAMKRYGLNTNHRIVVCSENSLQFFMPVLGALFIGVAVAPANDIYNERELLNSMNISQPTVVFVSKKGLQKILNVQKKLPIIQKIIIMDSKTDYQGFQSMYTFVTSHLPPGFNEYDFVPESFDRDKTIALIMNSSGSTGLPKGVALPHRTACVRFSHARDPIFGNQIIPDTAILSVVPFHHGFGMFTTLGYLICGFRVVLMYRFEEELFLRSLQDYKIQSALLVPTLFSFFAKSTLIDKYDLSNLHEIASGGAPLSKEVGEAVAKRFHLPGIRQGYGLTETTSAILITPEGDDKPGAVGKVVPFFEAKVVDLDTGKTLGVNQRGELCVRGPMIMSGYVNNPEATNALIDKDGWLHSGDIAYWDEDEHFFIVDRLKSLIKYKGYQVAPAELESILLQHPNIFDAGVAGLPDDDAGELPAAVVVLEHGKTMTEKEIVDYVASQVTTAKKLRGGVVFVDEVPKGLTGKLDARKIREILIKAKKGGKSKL
#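 Biochemical qHTS of compounds, final roughly 60 µM downward over six points, against 10 nM purified firefly luciferase using Km concentrations of substrates (10 uM D-luciferin, 10 uM ATP) in Tris acetate pH 7.5 buffer; luminescence output.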
# NPC1 promoter act = qHTS Assay for NPC1 Promoter Activators | Huh7 NPC1 promoter luciferase reporter, 24 h | Potency, µM (top dose mostly 9.22 µM), without a hit: at the highest dose activation, actives largely listed as activators | 320,000 compounds, 2.4% hits | AID 485313, 2010; note: % of control where 0% means no effect; nearly all actives have a fitted effect of over 60% in size
#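 Luminescence read-out of NPC1 promoter-driven luciferase in stably transfected Huh7 cells; compounds delivered in DMSO and left 24 h at 37C, 5% CO2, qHTS titration format.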
# The depositor's hits bear a star; ? = inconclusive; . = not tested or not shown; [ ] = another dose, or the depositor's remark. A selection: hits, their analogues and other compounds. The true share with any hit is near 7.3%. Calls come from the whole dose curve; as a rule, active = well fitted curve in the direction sought with a large enough effect; inconclusive = small, poorly fitted or top-dose-only effect, or another doubt; inactive = no such curve, though single readings can be large; an effect the other way counts as inactive or inconclusive. Potency is the fitted concentration of half-maximal effect.
SMILES,Rab9 promoter act,SMN2 splice up,Luc counter,FLuc counter,NPC1 promoter act
Cc1nc(Cl)sc1C(=O)Nc1ccccc1,0%,-13%,-2%,-16%,-2%
CCN(C(=O)c1ccccc1F)c1nc(-c2ccc(OC)cc2)cs1,2µM*,.,.,8.5µM*,3.2µM*
COc1cc(Cl)ccc1OCc1cc(C(=O)NCc2cc(C(C)C)no2)no1,1.3µM*,.,.,9.5µM*,?
COc1ccc(NC(=O)C2=CN3CCS(=O)(=O)N=C3C=C2)c(OC)c1,-8%,.,.,-2%,-2%
COc1ccc(C(=O)NCCSc2ccccc2)cc1,0.35µM*,2.8µM*,-9%,1.5µM*,0.35µM*
Cc1ccsc1C(=O)NNC(=O)C1CC=CCC1C(=O)O (centres undefined),-2%,4%,-1%,?,-2%
Cc1ccc2[nH]c3c(=O)n(CC(=O)N4CCN(c5ccccc5F)CC4)ncc3c2c1,.,.,.,0%,.
COc1ccc(-c2cc(C(=O)OCC(=O)Nc3ccc4c(c3)OCO4)c3ccccc3n2)cc1,21%,13µM*,0%,?,22%
Cc1cc(C)cc(NC(=O)c2cc3c(=O)n(Cc4ccco4)ccc3nc2C)c1,.,.,.,-4%,.
CCCc1ccc(-c2cc(N)n[nH]2)cc1,?,17%,2%,7.6µM*,?
COc1ccc(/C=N/NC(=O)C(=O)Nc2ccccn2)cc1OC,11%,-21%,0%,-13%,-1%
CCOC(=O)/C(C#N)=C/Nc1ccsc1C(C)=O,1%,.,.,?,0%
Cc1ccn2cc(C(=O)Nc3ccc4c(c3)OCCO4)nc2c1,1µM*,?,-8%,1.9µM*,1.4µM*
C=CCc1ccc(OCCCCN2CCC(C)CC2)c(OC)c1,-2%,-13%,0%,1%,6%
CCC(C)Nc1ncnc2c1cnn2-c1ccc(F)cc1 (centres undefined),.,.,.,6.7µM*,.
CCc1cccc(C)c1NS(=O)(=O)c1cc2[nH]c(=O)c(=O)[nH]c2cc1C,.,.,.,2%,.
CCOC(=O)N/N=C/c1c(C)nn(-c2ccccc2Cl)c1Cl,?,13µM*,1%,9.5µM*,?
Cc1ccc(N2CCN(C(=O)c3cccn4c(=O)c5ccc(Cl)cc5nc34)CC2C)cc1 (centres undefined),.,.,.,-1%,.
Nc1ncnc2n[nH]c(Nc3ccc(F)cc3)c12,-1%[46.1 µM],.,.,.,9%[46.1 µM]
Cc1ccccc1C(=O)NC(=S)Nc1ccccc1C(=O)O,-3%,9%,3%,-10%,-4%
Cc1cc([N+](=O)[O-])cc(/C=N/n2c(C)nc3ccccc3c2=O)c1O,-1%,.,.,3%,1%
NC(=O)c1ccc(NC(=O)c2ccc(CN3CCOCC3)cc2)cc1,-1%,22%,-4%,-18%,15%
COc1ccc(-c2cc(C(=O)OCC(=O)Nc3cc(C)on3)c3ccccc3n2)cc1OC,-1%,-6%,4%,?,3%
CC(=O)Oc1ccc2c(c1)C(=O)c1ccccc1CO2,7%,-32%,-4%,4.8µM*,1%
O=C(O)/C(=C\c1ccncc1)c1cccc2ccccc12,.,-14%[9.22 µM],-5%[7.66 µM],.,.
SMILES,Rab9 promoter act,SMN2 splice up,Luc counter,FLuc counter,NPC1 promoter act
Cc1ccccc1C(=O)O/N=C1\CCS(=O)(=O)c2sccc21,?,16%,1%,0.6µM*,?
CCc1ccc(NC(=O)CSc2cn(CC(=O)N3CCOCC3)c3ccccc23)cc1,.,.,.,-14%,.
O=C(Nc1cnc2ccccn2c1=O)c1ccc(F)cc1,3.2µM*,11µM*,-9%,17µM*,2.5µM*
Cc1cc(N2CCCCC2)nc2ccccc12,-1%,0%,1%,?,-2%
CC(C)n1c(SCC(=O)Nc2ccc(F)cc2)nc2c(oc3ccccc32)c1=O,.,3%,.,5%,.
N#Cc1c(SCC(=O)Nc2nc3ccc(Br)cc3s2)sc2c(O)cc(=O)[nH]c12,26%,.,.,?,26%
c1ccc(-n2ncc3c(NCCCN4CCOCC4)ncnc32)cc1,4µM*,?,-2%,24µM*,3.2µM*
Cc1nn(-c2ccccc2)c(C)c1/C=N/NC(=O)c1cc(O)cc(O)c1,-4%,.,.,19µM*,0%
O=C(Cc1csc(NC(=O)Nc2ccc(Cl)cc2)n1)NCc1ccccn1,?,.,.,1.1µM*,?
CCC(C(=O)Nc1cc(-c2cn3cccnc3n2)ccc1C)c1ccccc1 (centres undefined),.,.,.,0%,.
O=C(NNC(=O)c1ccccc1O)c1ccco1,?,?,-3%,19µM*,?
O=C1/C(=C/c2ccccn2)SC(=S)N1CCc1ccccc1,3.5µM*,.,.,-3%,?
Cc1ccc(NC(=O)c2ccc(OC(=O)COc3ccc(Cl)c(C)c3)cc2)cc1,3.5µM*,13µM*,3%,?,2.2µM*
Cc1cc(NC(=O)c2noc3c2CCc2ccccc2-3)no1,?,?,1%,-11%,27%
COc1ccc(NC2=C(Cl)C(=O)N(CCc3ccccc3)C2=O)cc1,0%,16µM*,0%,2.7µM*,6%
O=C(O)c1cccc(Nc2ccnc(Nc3cccc(C(=O)O)c3)n2)c1,?,.,.,6µM*,?
Cc1csc(NC(=O)c2ccc3nc[nH]c3c2)n1,0.5µM*,.,.,4.3µM*,?
O=C(N/N=C/c1ccoc1)c1ccc(Br)cc1,15%,.,.,15µM*,6%
c1ccc(C2Nc3cccc4cccc(c34)N2)cc1,22%,.,.,15µM*,?
CCOc1ccc2c(c1)c(=O)c(S(=O)(=O)c1ccc(C)cc1)cn2Cc1ccccc1Cl,.,-9%,.,1%,.
c1ccc(-n2ncc3c(NCc4ccco4)ncnc32)cc1,?,.,1%,24µM*,?
C=CCn1c(C)cc(C(=O)COC(=O)COc2ccccc2C#N)c1C,9%,.,.,1.7µM*,-2%
O=C(Nc1nnc(CCc2ccccc2)s1)c1cccs1,?,26%,2%,?,?
COc1ccccc1-c1cc(C(=O)N2CCCC2)no1,2µM*,.,.,7.6µM*,2.5µM*
C=CCC(C)(Nc1ccccc1)C(=O)OCC (centres undefined),.,8%,0%,.,.
SMILES,Rab9 promoter act,SMN2 splice up,Luc counter,FLuc counter,NPC1 promoter act
CC(C)c1cc(C(F)(F)F)n2nc(C(=O)Nc3ccc4c(c3)OCO4)cc2n1,?,9%,4%,12µM*,28%
COc1cccc2c1Oc1ncccc1N(c1ccc(C(=O)NCc3ccccc3Cl)s1)C2,.,.,.,-7%,.
CCOC(=O)CCc1c(C)c2ccc(OCC(=O)N3CCOCC3)c(C)c2oc1=O,5%,.,.,-2%,6%
COc1ccc(NC(=O)c2nnn(Cc3nc(-c4cc(Br)ccc4OC)oc3C)c2C)cc1,.,-8%,.,4%,.
Cc1ccc(NCCC(=O)c2cccs2)cc1,2.8µM*,23%,0%,21µM*,?
CCOC(=O)c1c(C)[nH]c(C2=NNC(=Nc3ccccc3OC)SC2)c1C,?,11µM*,-1%,9.5µM*,2.5µM*
CCOC(=O)c1[nH]cnc1N=Nc1c(O)ccc2ccccc12,-24%,-96%,-12%,?,-8%
Cc1ccc(Nc2nc(Oc3ccc(OCc4ccccc4)nn3)nc(N3CCOCC3)n2)cc1,2%,?,0%,2%[2.3 µM],0%
